The campaign covered roughly 420,000 compounds. About 50,000 (12%) were called active. Another 26% or so got no clear call; they are omitted. The sample as a whole holds a higher share of actives than the screen did. Unmarked numbers belong to inactive results. Calls follow the shape of the dose curve; as a rule, active = well fitted inhibition curve with a large enough effect; inconclusive = small, poorly fitted or top-dose-only effect; inactive = flat fitted curve, though single readings scatter.

The values below come from PubChem BioAssay AID686979 (National Center for Advancing Translational Sciences (NCATS), 2013).
% is scaled to controls: 0 for no effect and ±100 for the full control effect; potency is read from the fitted curve at half-maximal effect.

The assay can be described thus: qHTS for Inhibitors of human tyrosyl-DNA phosphodiesterase 1 (TDP1): qHTS in cells in presence of CPT. Also: nearly all actives have a fitted effect of over 55% in size. Particulars: chicken DT40 Tdp1-/-;hTDP1 cells + 20 nM CPT, ATP luminescence, 48 h; series mostly up to 46.2 µM; activity change, negative = growth inhibition: at the top concentration. An excerpt:
Human tyrosyl-DNA phosphodiesterase 1 (TDP1) is a novel repair gene, and we propose to use it as a new target for anticancer drug development. TDP1 is not an essential protein, but under treatment with topoisomerase I poison (camptothecin: CPT), TDP1 works as a critical factor for cell survival. To directly identify novel TDP1 inhibitors active in a cellular environment, we have knocked-out the Tdp1 gene in chicken DT40 cells (Tdp1-/-) and generated a complemented counterpart cells that contains a stable transfection of the human TDP1 gene (Tdp1-/-;hTDP1 cells). For the primary screen, Tdp1-/-;hTDP1 cells will be exposed to small molecules in the presence or absence of CPT, and their growth kinetics will be evaluated after 48 hours by measuring ATP activity. […] The hit compounds will then be evaluated in the presence or absence of CPT using Tdp1-/- cells. […] In tertiary assays, biochemical gel-based assays will be used to assess whether the hit compounds specifically target TDP1. To this end, we have screened this cell line against the MLSMR in two primary screens. In one screen we add CPT and in the other we screen in the absence of CPT; this AID represents the screen where CPT was present. NIH Chemical Genomics Center [NCGC] NIH Molecular Libraries Probe Centers Network [MLPCN] MLPCN Grant: MH095538 Assay Submitter (PI): Yves Pommier, NCI
DT40-hTDP1 cells with 20 nM Camptothecin (add 20 microL of 1 mM CPT stock in 1 L of cell culture medium) were dispensed at 400 cells/5microL/well in tissue culture treated 1536-well white wall/solid bottom assay plates (Greiner Bio-One North America, NC, U.S.A.) using a Multidrop Combi 8 channel dispenser (Thermo Fisher, Waltham, MA, USA). 23 nL compounds and controls were transferred using the pin tool (Kalypsys, San Diego, CA, USA) to the assay plates. The assay plates were then incubated at 37 masculineC for a minimum 48 hr. Three microL of Cell Titer Glo solution was added to the plates and incubated at RT in dark for 30 min. Luminescence was read using ViewLux (Perkin Elmer) with 1 sec exposure slow speed, high gain and 2x binning.
A general note: qHTS replaces the single test concentration by a dilution series.
`CCOC(=O)CSc1nc(N2CCOCC2)c2c(c1C#N)CC(C(C)C)OC2` (stereo unspecified): the “activity change, negative = growth inhibition” value was 4.05%.
On to `Cc1nn(CC(=O)NCC2CCCO2)c(=O)c2cc3ccccc3n12` (stereo unspecified), for which the “activity change, negative = growth inhibition” value is 40.8%.
Still for that read-out and setting: then `COCC(C)n1c(SCC(=O)NC2CCCCC2C)nc2ccccc2c1=O` (stereo unspecified), with -14.7%; and `O=C(CSc1ccccn1)N1CCN(S(=O)(=O)c2ccc(Cl)cc2)CC1`, with -6.31%.
The same measure, in the same setting: to `Cc1nc2nc(C)c(NS(=O)(=O)c3ccc(C(C)(C)C)cc3)c(=O)n2[nH]1` belongs -11.1%.
On to `C=Cc1ccc(Cn2c(C(=O)OC)cc3sc(C)cc32)cc1`, for which the “activity change, negative = growth inhibition” value is 15.1%.
`O=C1/C(=C\c2ccc(O)cc2)CCC1CNc1ccc(Cl)cc1` (stereo unspecified): the Potency is 4.61 µM (active).
Regarding `CCCCn1c(SCc2ncc(-c3ccccc3)o2)nc2cc(S(N)(=O)=O)ccc21`, the Potency was 11.6 µM (active).
For the compound `Cc1cc(C)cc(OCC(=O)Nc2ccc(N3CCOCC3)cc2N2CCOCC2)c1`, the Potency was 20.6 µM (active).
Consider `CN1CCN(c2ccncc2S(=O)(=O)N2CCCC2)CC1`, for which the “activity change, negative = growth inhibition” value was 9.33%.
The same measure, in the same setting: to `CCOc1cc(NC(=O)Nc2ccccc2)c(OCC)cc1NC(=O)CC` belongs 1.31%; to `CCCSc1nc2[nH]ncc2c(=O)[nH]1`, -6.23%; to `COc1ccc(NS(=O)(=O)c2ccc(C)c(C(=O)NNC(=O)c3csc(N4CCOCC4)n3)c2)cc1`, 2.85%.
For the compound `COc1cc(OC)cc(C(=O)NNC(=O)Cc2cccs2)c1`, the “activity change, negative = growth inhibition” value is -7.38%.
The same measure, in the same setting: to `COCCNC(=O)c1snc2ccc(Cl)cc12` belongs -8.22%; to `CCCc1nc(-c2ccccc2O)n(-c2ccccc2)n1`, -27.4%.
Same read-out and setting: then `O=C(O)c1cc2c(cc1NC(=O)c1c(F)cccc1Cl)OCCCO2`, with 5.92%; and `CC(=O)[C@@]12O[C@@H]1C[C@H]1[C@@H]3CC[C@H]4C[C@@H](O)CC[C@]4(C)[C@H]3CC[C@@]12C`, with -12.2%.
Regarding `CNC(=O)C(=O)N/N=C/c1ccccn1`, the “activity change, negative = growth inhibition” value was -1.38%.
On to `Cc1nn(C(=O)c2c(F)cccc2F)c(C)c1S(=O)(=O)N1CCOCC1`, for which the “activity change, negative = growth inhibition” value is 7.22%.
Same read-out and setting: to `O=C(c1cccc(S(=O)(=O)Nc2ccccc2Cl)c1)N1CCN(C(=O)c2ccco2)CC1` belongs -7.9%; to `Cc1ccc(-c2noc(CNC(=O)c3ccoc3C)n2)cc1`, -25.3%.
Still for that read-out and setting: to `CCOC(=O)c1cc2c(nc1NC(=S)Nc1ccccc1)CC(C)(CC)OC2` (stereo unspecified) belongs 0.397%.
Take `CCn1cc2nc(SCc3cccc(F)c3)n(CCc3ccccc3)c(=O)c2n1`: the Potency was 16.4 µM (active).
Consider `O=C(NC1=CC(=O)c2ccccc2C1=O)c1ccccc1`, for which the Potency is 0.651 µM (active).
Regarding `O=C(Nc1ccncc1)c1ccc(Cl)c([N+](=O)[O-])c1`, the Potency was 11.6 µM (active).
As for `C=C1O[C@@](CO)(n2cnc3c(N)ncnc32)[C@H](O)[C@@H]1O`, the activity change, negative = growth inhibition was 9.16% [at 92.5 µM].
In the case of `CCOC(=O)CSC1=Nc2ccccc2C2=NC(CCC(=O)NCc3ccc(F)cc3)C(=O)N12` (stereo unspecified), the “activity change, negative = growth inhibition” value is -21.9%.
Still for that read-out and setting: then `C=CCn1c(C23CC4CC(CC(C4)C2)C3)n[nH]c1=S`, with -28.3%; and `Cc1ccc(-n2c(-c3ccc(Cl)cc3)n[nH]c2=S)cc1`, with -2.68%.
With `CC(=O)c1ccc(NC(=O)C(C)NCc2ccc(Cl)cc2)cc1` (stereo unspecified), the “activity change, negative = growth inhibition” value was -18.7%.
As to `Cc1cnc(C)c(-c2cc(F)c3c(c2)CC(CNC(=O)c2cccc(Cn4cccn4)c2)O3)n1` (stereo unspecified), the “activity change, negative = growth inhibition” value was -5.96%.
With `N#Cc1nc(-c2ccc(OCc3ccccc3)cc2)oc1NCCCN1CCOCC1`, the Potency was 20.6 µM (active).
Turning to `O=C(NC(=S)Nc1ncccn1)c1ccccc1Br`, the “activity change, negative = growth inhibition” value was -26.7%.
In the case of `COc1ccc(NC(=O)CN2C(=O)CSC2=O)cc1`, the “activity change, negative = growth inhibition” value was 4.96%.
Turning to `O=C(NC(=S)Nc1ccc(Br)cc1F)C1CCCCC1`, the “activity change, negative = growth inhibition” value is -24.6%.
As for `CN(Cc1c(F)cccc1Cl)C(=O)CNC(=O)c1ccc2c(c1)OCO2`, the “activity change, negative = growth inhibition” value was -12.9%.
On the same count and under the same terms, then `Cc1cc(C)cc(NC(=O)CCN2C(=O)c3ccccc3C2=O)c1`, with -4.76%.
`Cc1cc(C)cc(C(=O)OCC(=O)NCCNC(=O)COC(=O)c2cc(C)cc(C)c2)c1`: the “activity change, negative = growth inhibition” value is -13.7%.
Consider `COc1ccc2[nH]c3c(c2c1)CCN1C(=O)C(CC(=O)NCc2cccc(C(F)(F)F)c2)C[C@H](C(=O)N2CCOCC2)[C@@]31C` (stereo partly specified), for which the Potency result is “inactive”.
On to `CCc1ccccc1N1C(=O)C2C3CC(=O)C(c4ccccc43)C2C1=O` (stereo unspecified), for which the “activity change, negative = growth inhibition” value is 0.543%.
Take `COc1cc(NC(=S)NCc2ccco2)c(OC)cc1Cl`: the “activity change, negative = growth inhibition” value was -1.65%.
With `Cc1ccccc1CSCCNC(=O)C1CCN(S(=O)(=O)Cc2ccccc2)CC1`, the “activity change, negative = growth inhibition” value is -2.3%.
`O=C(NCc1ccccc1)C(c1ccco1)N(C(=O)c1csnn1)c1ccccc1F` (stereo unspecified): the “activity change, negative = growth inhibition” value was -13%.
For the compound `COc1cc(C2C(C(=O)c3sc(C)nc3C)=C(O)C(=O)N2CCN(C)C)cc(OC)c1OC` (stereo unspecified), the “activity change, negative = growth inhibition” value is 17.6%.
Turning to `COc1ccccc1C(=O)N[C@@H]1c2ccccc2C2(CCN(C(=O)c3csnn3)CC2)[C@H]1OC`, the “activity change, negative = growth inhibition” value was -8.07% [at 9.04 µM].
With `Cc1cc(NC(=O)COc2ccc([N+](=O)[O-])cc2)no1`, the “activity change, negative = growth inhibition” value is 1%.
Same read-out and setting: to `CCOC(=O)c1ccccc1NC(=O)COC(=O)CCC(=O)N1CCOCC1` belongs 6.01%; to `O=C(NCC(=O)N(c1ccccc1)C(C(=O)NCC1CCCO1)c1ccccc1)c1cccs1` (stereo unspecified), -0.896%.
On to `CCOc1ccc(N(Cc2ccccc2)C(=O)c2nc(S(C)(=O)=O)ncc2Cl)cc1`, for which the Potency was 0.58 µM (active).
For the compound `Cc1ccc2[nH]c(C(=O)O)c(NC(=O)c3ccccc3[N+](=O)[O-])c2c1`, the “activity change, negative = growth inhibition” value was 9.57%.
